# Screening data: PubChem, several laboratories
# Rows were chosen to be rich in hits. Some 4.5% of all compounds tested hit in one or more screens of this group.
# Rtt109 HAT inh – inhibitors of C. albicans Rtt109/Vps75 HAT, primary screen, biochemical, ThioGlo CoA-SH fluorescence, plate reader. inhibition, % at 34.9 µM. AID 540336, 2011. purified Rtt109/Vps75, 4 h. Histone acetyltransferase RTT109 (Candida albicans (strain SC5314 / ATCC MYA-2876)), …. hit rate 0.16% among 330,000;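 active = inhibition of at least 50% in every replicate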
# Rce1 inhib – yeast Rce1p protease inhibitors, primary screen, biochemical, fluorescence, cell-free homogeneous. hit rate 0.27% among 290,000. yeast membranes, quenched prenylated peptide cleavage fluorescence. AID 2563, 2010. calls only;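 active = fall in fluorescence gain of 50% or more versus controls, with final raw signal at or below 3038400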;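 also: plate controls were neutral control wells for no effect and wells lacking membranes for full effect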
# HDAC3 inh – HDAC3 deacetylase inhibitors, primary screen, biochemical, fluorescence, cell-free homogeneous; Histone deacetylase 3 (Homo sapiens), O15379; recombinant HDAC3, fluorogenic peptide/trypsin coupled; inhibition, % at 8.3 µM; hit rate 0.15% among 320,000; in the data active = inhibition above about 26%, passing the limit was not always enough
# Efflux pump mplx – inhibitors of Candida efflux pumps in yeast, primary screen, S. cerevisiae, Nile Red, multiplex; S. cerevisiae Candida pump triplex; inhibition, % at 10 µM; hit rate 0.44% among 330,000; AID 485275, 2010;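 active = plate passing quality check with inhibition over a set limit, or well fluorescence over plate mean plus 4 SD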;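 also: Nile Red retained in pooled yeast measured as flow cytometry median fluorescence; 0% = buffer negative control and 100% = Enniatin B positive control; higher means more Nile Red kept so more efflux inhibition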
# GRK2 aptamer HTS – compounds blocking aptamer binding on GRK2 – biochemical, human GRK2, bead flow cytometry, HTS, primary screen; inhibition of aptamer binding, % at 10 µM; FAM-aptamer displacement from GRK2; hit rate 0.59% among 330,000; AID 488847, 2010;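 active = inhibition of aptamer binding above 40%, roughly 3 SD of noise, on plates passing a quality check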;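 also: median bead fluorescence of bound FAM aptamer so fluorescent compounds give negative values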
# Target sequence (P25098 whole entry, looked up): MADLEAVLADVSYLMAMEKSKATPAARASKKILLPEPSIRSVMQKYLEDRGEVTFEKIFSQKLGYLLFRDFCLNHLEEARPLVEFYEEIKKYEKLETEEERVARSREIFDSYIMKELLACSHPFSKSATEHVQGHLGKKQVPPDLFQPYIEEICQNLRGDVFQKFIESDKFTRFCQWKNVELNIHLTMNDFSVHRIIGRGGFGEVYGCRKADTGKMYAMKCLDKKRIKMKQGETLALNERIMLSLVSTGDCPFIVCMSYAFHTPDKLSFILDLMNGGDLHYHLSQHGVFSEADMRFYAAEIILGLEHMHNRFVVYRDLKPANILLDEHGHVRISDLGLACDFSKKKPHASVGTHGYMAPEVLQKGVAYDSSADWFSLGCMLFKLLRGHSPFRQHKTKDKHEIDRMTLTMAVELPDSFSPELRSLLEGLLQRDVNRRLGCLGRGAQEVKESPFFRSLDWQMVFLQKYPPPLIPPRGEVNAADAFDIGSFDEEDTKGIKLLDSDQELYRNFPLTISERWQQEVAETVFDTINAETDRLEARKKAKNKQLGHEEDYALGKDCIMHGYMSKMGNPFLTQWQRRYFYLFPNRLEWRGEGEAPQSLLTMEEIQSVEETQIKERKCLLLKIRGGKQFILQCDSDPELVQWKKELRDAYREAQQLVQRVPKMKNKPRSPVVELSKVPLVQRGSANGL
# ALR inh – inhibitors of human ALR sulfhydryl oxidase, primary screen, biochemical, H2O2 detection, HRP-luminol luminescence, single point; AID 485317, 2010; inhibition, % (concentration not given with the values); hit rate 3.8% among 290,000; purified ALR, DTT oxidation; FAD-linked sulfhydryl oxidase ALR (Homo sapiens), P55789;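 active = mean replicate inhibition above about 79%, with every replicate also reaching it, limit read from the data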
# Active calls of the source: *; i = inactive; . = no result shown; ! = not active in a repeat.
SMILES,Rtt109 HAT inh,Rce1 inhib,HDAC3 inh,Efflux pump mplx,GRK2 aptamer HTS,ALR inh
COc1cc2c(cc1OC)-c1c(OC)c(OC)cc3c1[C@H](C2)N(C)CC3,-5.9,i,-19.5,-0.1,2.0,-15.7
COc1cc(C(=O)OC2C[C@H]3CC[C@@H](C2)N3)ccc1O (stereo partly drawn),-9.2,i,-1.5,-0.2,0.0,83.7*
COc1ccc(NC(=O)c2cn(CCC#N)nc2-c2ccc(OC)c(OC)c2)cc1,5.3,i,-5.1,0.0,6.0,.
Cn1cccc1/C=C1\C(=O)NC(=O)N(Cc2ccco2)C1=O,-1.1,i,.,.,.,.
Cn1c(O)c(/C=C2/C=CC=N2)c(=O)[nH]c1=O,11.5,i,2.6,0.2,0.0,-1.7
Cc1ccc2c(c1)CNc1ccccc1O2,4.9,i,6.2,0.0,1.0,88.2*
CN1CCN(c2ccc(N)cc2Cl)CC1,18.3,i,-2.2,0.2,0.0,89.8*
C=C1C(=O)O[C@@H]2C[C@@H](C)[C@@H]3C4OC4C(=O)[C@@]3(C)[C@@H](O)[C@H]12 (stereo partly drawn),6.5,i,3.0,-0.1,2.0,97.6*
COC(=O)C(O)(c1ccc(NC(=O)Oc2ccccc2)cc1)C(F)(F)F (stereo not drawn),4.9,i,3.1,0.4,2.0,-3.0
S=P(NC1CCCCC1)(N1CC1)N1CC1,5.4,i,0.1,0.1,1.0,-7.9
COc1ccc(/C=C2/C(=O)NC(=O)N(Cc3ccco3)C2=O)cc1,.,i,2.5,-0.1,82.0*,6.2
CN(C)CC1CSCCC1(O)c1cccc(Cl)c1 (stereo not drawn),3.8,i,-2.4,-0.2,0.0,-4.5
COc1cc2c(cc1O)CC1c3c(cc(O)c(OC)c3-2)CCN1C (stereo not drawn),3.3,i,-24.7,-0.3,5.0,98.9*
C/C(=N\Nc1ccccc1)c1c(O)[nH]c(=O)[nH]c1=O,5.7,i,6.2,0.1,0.0,-8.0
CN(C)c1ccc(/C=C/[N+](=O)[O-])cc1,2.2,i,3.8,0.0,6.0,97.6*
CNCCc1nc(N)n[nH]1,0.8,i,0.7,0.0,4.0,.
O=C(O)CCn1cc(C=C2C(=O)NC(=O)NC2=O)c(-c2cc3ccccc3oc2=O)n1,4.2,i,-8.4,-0.1,5.0,97.4*
COc1cccc(-n2nc(C(=O)N3CCC4(CC3)OCCO4)c3ccccc3c2=O)c1,2.8,.,1.0,-0.1,2.0,93.7*
Oc1ccc(C[C@H]2NCCc3cc(O)c(O)cc32)cc1O,-6.5,i,-0.6,0.0,3.0,99.4*
CCN(CC)c1ccc(C=C2C(=O)NC(=S)NC2=O)cc1,1.1,i,1.0,0.1,0.0,99.4*
N#Cc1ccc(NC(=O)CN2CCCCCC2)cc1Cl,22.5,i,8.9,0.4,0.0,.
Cc1cccc(NP(C)(=O)c2nc3c(s2)CCCC3)c1 (stereo not drawn),.,i,3.5,0.1,0.0,-14.0
N#Cc1c(/N=C/c2c(O)n(Cc3ccco3)c(=O)[nH]c2=O)sc2c1CCCC2,-0.5,i,3.9,0.1,20.0,82.2*
O=C(O)Cn1cc(C=C2C(=O)NC(=O)NC2=O)c2ccccc21,14.5,i,15.6,0.0,0.0,49.0
C=C(C=O)C[C@@H]1C[C@H](O)C2OC3C[C@]4(C)OC5/C=C\CC6OC7C(CC=CCC6OC5CCCC4OC3CC2O1)OC1CC2OC3CC(=O)OC3C[C@@H](C)C[C@@]2(C)OC1C[C@@H]7C (stereo partly drawn),.,i,-10.7,49.7*,0.0,0.9
SMILES,Rtt109 HAT inh,Rce1 inhib,HDAC3 inh,Efflux pump mplx,GRK2 aptamer HTS,ALR inh
O=C(O)C1C2c3ccccc3C(=O)C1(C(=O)O)c1ccccc12 (stereo not drawn),-8.4,.,.,.,.,.
NC(N)=N/N=C/c1ccc(N(c2ccccc2)c2ccccc2)cc1,-0.7,i,-120.3,0.0,0.0,93.7*
CCc1ccccc1NC(=O)CNCc1ccccc1,5.4,i,-2.1,-0.1,0.0,-1.8
CN1CCc2nc(SCc3cccc(Br)c3)c(C#N)cc2C1,4.7,i,-1.3,0.0,0.0,98.9*
CN1CCN(c2ccc(Cl)cc2N)CC1,4.1,i,-3.1,0.0,1.0,10.2
c1ccc2c(c1)CNc1ccccc1O2,-1.5,i,-8.7,0.0,0.0,-6.4
CC/C(=N\NC(=S)Nc1ccccc1)c1c(O)[nH]c(=O)[nH]c1=O,25.9,i,4.6,-0.2,2.0,99.2*
O=C1NC(=O)N(c2ccc3c(c2)OCO3)C(=O)/C1=C/c1cccs1,-0.2,i,-2.9,0.0,44.0*,19.1
NP(=O)(Oc1ccc(Cl)cc1)Oc1ccc(Cl)cc1,-3.1,i,-2.4,-0.3,1.0,-23.7
Cc1ccc(N2C(=O)NC(=O)/C(=C/c3ccc(OC(=O)c4cccs4)cc3)C2=O)cc1,-22.5,i,56.3*,0.1,0.0,12.9
CCn1c(O)c(C=NCc2cccs2)c(=O)[nH]c1=O,-6.1,i,7.2,-0.1,2.0,3.1
O=c1[nH]c(=O)n(Cc2ccco2)c(O)c1/C=N/N1CCCCCC1,6.2,i,0.0,0.0,4.0,-2.0
Clc1ccc(COC(Cn2ccnc2)c2ccc(Cl)cc2Cl)cc1 (stereo not drawn),74.0*!,i,2.5,0.1,0.0,-12.9
C[n+]1c2ccccc2nc2ccc(NCCO)cc21,1.6,i,0.4,1.8*,0.0,-16.5
CNc1ccc2nc3ccccc3[n+](C)c2c1,1.1,i,5.5,6.0*,0.0,.
O=c1[nH]c(=S)[nH]c(O)c1C(c1ccccn1)c1c(O)[nH]c(=S)[nH]c1=O,6.0,i,-3.0,0.0,2.0,3.0
N/C(=N/[N+](=O)[O-])N1CCN(C(=O)Oc2ccc([N+](=O)[O-])cc2)CC1,-6.5,i,-5.9,-0.1,0.0,-17.0
COc1ccc(/C=N\N=C(N)N)cc1,2.2,i,1.5,0.0,0.0,11.1
CN1CCN(c2ccc(NC(=O)Oc3ccccc3)cc2)CC1,5.8,i,0.5,0.1,0.0,80.3*
CN(C)c1ccc(C=C2C(=O)NC(=S)NC2=O)cc1,-6.0,.,.,.,.,.
COc1cc(C(=O)OC2C[C@H]3CC[C@@H](C2)N3C)ccc1O (stereo partly drawn),-8.0,i,-0.6,0.0,3.0,68.0
C=CCn1c(O)c(C(C)=NC(C)c2ccccc2)c(=O)[nH]c1=O (stereo not drawn),-4.9,i,-1.4,-0.1,3.0,-19.8
C=C1C(=O)OC2CC(C)C3C=CC(=O)C3(C)C(O)C12 (stereo not drawn),3.2,.,.,.,.,.
